Bioassay records: PubChem, National Center for Advancing Translational Sciences (NCATS)
Rows were chosen to be rich in hits. Some 7.5% of all compounds tested hit in one or more screens of this group.
Rab9 promoter act: activators of Rab9 promoter; AID 485297; Potency, µM (highest dose often 9.22 µM), for inactives: at the top dose activation, negative = inhibition, hits mostly activators; Huh7 Rab9 promoter-luciferase reporter, luminescence, 24 h; actives 2.8% (n = 320,000); note: % of control where 0% means no effect; nearly all actives have a fitted effect of over 60% in size
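Measured in stably transfected Huh7 cells bearing a Rab9 promoter–luciferase construct: 24 h compound treatment at 37 °C, followed by luminescence detection.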
FLuc counter: inhibits or activates purified firefly luciferase, miR-21 counter-screen; P08659; purified FLuc, Km substrates, luminescence inhibition; Potency, µM (titrated, usually from 57.5 µM), without a hit: at the top dose activity change, negative = inhibition, hits mostly inhibitors; actives 6.9% (n = 360,000); AID 588342;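 note: plate controls were vehicle for no effect and reference inhibitor for full effect; nearly all actives have a fitted effect of over 55% in size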
Target sequence (P08659 whole entry, looked up): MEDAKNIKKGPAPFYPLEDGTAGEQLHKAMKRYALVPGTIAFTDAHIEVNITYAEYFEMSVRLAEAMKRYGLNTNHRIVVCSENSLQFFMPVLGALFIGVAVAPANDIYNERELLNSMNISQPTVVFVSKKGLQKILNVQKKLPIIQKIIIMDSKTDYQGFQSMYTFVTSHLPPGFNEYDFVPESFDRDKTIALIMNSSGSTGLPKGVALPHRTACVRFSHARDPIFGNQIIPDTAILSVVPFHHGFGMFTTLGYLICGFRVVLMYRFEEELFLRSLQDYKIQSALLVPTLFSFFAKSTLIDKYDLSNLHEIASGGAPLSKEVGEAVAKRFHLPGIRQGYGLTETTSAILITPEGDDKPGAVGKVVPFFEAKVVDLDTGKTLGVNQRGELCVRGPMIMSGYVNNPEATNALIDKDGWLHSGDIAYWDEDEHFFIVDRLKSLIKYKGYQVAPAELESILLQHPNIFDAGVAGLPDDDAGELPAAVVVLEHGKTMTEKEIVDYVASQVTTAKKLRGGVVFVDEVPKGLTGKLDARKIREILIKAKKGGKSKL
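Purified P. pyralis luciferase, 10 nM final, with Km-level 10 uM D-luciferin and 10 uM ATP in 50 mM Tris acetate pH 7.5, 10 mM Mg acetate, 0.01% Tween-20, 0.05% BSA; 6-point qHTS titration about 60 µM downward; luminescence read.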
NPC1 prom act: activates the NPC1 promoter; AID 485313; actives 2.4% (n = 320,000); Potency, µM (series often up to 9.22 µM), for the others: top-dose activation, usual class: activators; Huh7 NPC1 promoter luciferase reporter, 24 h; note: % of control where 0% means no effect; nearly all actives have a fitted effect of over 60% in size
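Cells: Huh7 expressing luciferase under the NPC1 promoter, 1500/well. Seeded 2 h, compound added, incubated 24 h at 37 °C. Luciferase reagent, 10 min ambient, then luminescence.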
ELG1 genotoxic: induces genotoxicity in HEK293T cells with luciferase-tagged ELG1; actives 1.3% (n = 330,000); HEK293T ELG1-luciferase reporter, luminescence, 16 h; Potency, µM (titrated, usually from 46 µM), without a hit: at the top dose activity change, positive = activation, actives largely listed as activators; note: % of control where 0% means no effect; nearly all actives have a fitted effect of over 60% in size
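Step 1: seed 2,000 HEK293T ELG1-luciferase cells per well. Step 2: add compound or DMSO, incubate 16 hr at 37 °C. Step 3: ONE-Glo, 30 min at room temperature, read luminescence.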
SMN2 splice up: SMN2 splice variant enhancement. HEK293 SMN2-luciferase splicing reporter, luminescence, 30-36 h. Potency, µM (doses to about 46.1 µM), inactives show top-dose activity change, positive = activation, hits mostly activators. actives 2.8% (n = 210,000); note: % of control where 0% means no effect; nearly all actives have a fitted effect of over 55% in size
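qHTS luciferase splicing reporter: luminescence rises when SMN2 exon 7 is included in transfected HEK293 cells. Compound exposure lasted 30-36 h at 37C, with 4.5 mM final sodium butyrate as control, followed by a ONE-Glo read.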
* = called active by the depositor; ? = inconclusive; · = not tested or not shown; [ ] = another dose, or the depositor's remark. Calls come from the whole dose curve; as a rule, active = well fitted curve in the direction sought with a large enough effect; inconclusive = small, poorly fitted or top-dose-only effect, or another doubt; inactive = no such curve, though single readings can be large; an effect the other way counts as inactive or inconclusive. Potency is the fitted concentration of half-maximal effect.

SMILES	Rab9 promoter act	FLuc counter	NPC1 prom act	ELG1 genotoxic	SMN2 splice up
C/C(=N\Nc1ccc([N+](=O)[O-])cc1)c1ccco1	3.55µM*	7.57µM*	?	?	·
Cc1ccccc1Nc1c(-c2ccco2)nc2c(C)cccn12	·	13.5µM*	·	·	15.8µM*
Cn1cc(C(=O)Nc2ccc(F)c(F)c2)cn1	1.8%	4.7%	-1.0%	5.5%	-0.5%
COc1ccc(NC(=O)c2c(NC(=O)CCC(=O)O)sc3c2CCCCC3)cc1	11.3%	-4.7%	-5.6%	-0.9%	·
COc1ccc(-c2nc3ccc([N+](=O)[O-])cc3o2)cc1	1.12µM*	0.757µM*	1.58µM*	6.51µM*	11.2µM*
COc1ccccc1-c1cnn2c(NC3CCCC3)cc(C)nc12	2.82µM*	1.9µM*	?	?	·
Nc1ccc(C(=O)OCCc2ccccc2)cc1	3.16µM*	0.601µM*	3.55µM*	?	·
Cc1cc(/C([O-])=C(/C(=S)Nc2ccccc2)[n+]2ccccc2)c(C)n1-c1ccccc1	21.8%	12µM*	16.8%	10.3µM*	-0.4%
CSCC[C@H](Nc1ncnc2sc(C)c(C)c12)C(=O)O	-2.1%	1.5%	3.7%	1.2%	-8.9%
c1ccc2c(c1)cnc1ccccc12	0.1%	?	3.4%	-7.7%	·
COC(=O)N1N=C(c2ccc(Br)cc2)CC1(O)C(F)(F)F (stereo not given)	?	10.7µM*	3.55µM*	?	15.8µM*
C/C(CC(=O)Nc1ccccn1)=N\NC(=O)c1ccccc1O	2.2%	16.9µM*	0.6%	16.4µM*	·
O=c1oc(-c2cccs2)nc2scc(-c3cccs3)c12	13.9%	7.57µM*	7.0%	0.1%	11.2µM*
O=C(Nc1ccccc1Cl)c1ccc2c(=O)n3c(nc2c1)CCC3	1.12µM*	10.7µM*	3.55µM*	?	·
COc1ccc2c(c1)C(=NNc1ccc(C(=O)O)cc1)c1cc(OC)ccc1-2	7.1%	6.01µM*	2.3%	2.0%	·
COc1cccc(C(=O)NCCS(=O)(=O)NCc2cccnc2)c1	-2.6%	6.3%	-5.0%	-0.3%	·
CCN(C(=O)COC(=O)c1cccc(NS(=O)(=O)c2ccc(F)c(F)c2)c1)C1CCS(=O)(=O)C1 (stereo not given)	-1.3%	3.1%	-8.1%	1.2%	7.4%
N=c1oc2ccc(Br)cc2cc1C(=O)NCc1ccc(F)cc1	-12.5%	?	0.4%	0.8%	·
CC(C)(C)c1onc(OCP(=O)(O)O)c1CC(N)C(=O)O (stereo not given)	0.7%[46.1 µM]	·	-4.5%[46.1 µM]	·	5.3%
O=C(Nc1ccccc1C(F)(F)F)c1cc2ccccn2n1	·	1.9µM*	·	·	·
CCN1CCN(C(=O)CNC(=O)c2nn(-c3ccc(OC)cc3)c(=O)c3ccccc23)CC1	5.8%	4.78µM*	-0.4%	14.7%	·
COc1ccc(/C=C/C(=O)Oc2cc(O)cc(O)c2)cc1	-0.7%[1.84 µM]	15.1µM*	-3.1%	-1.2%	·
O=C(O)c1cc(-c2cc3ccccc3o2)nn1-c1ccccc1	13.9%	?	-3.6%	5.1%	12.6%
COC(=O)CN1CCN(C(=O)c2ccc(F)cc2)c2ccccc2C1	-2.6%	1.4%	-2.1%	-0.2%	11.8%
C#CCn1c(S(=O)(=O)Cc2ccc(C)cc2)nc(-c2ccccc2)c1-c1ccccc1	0.4%	3.5%	-5.1%	-11.3%	30.3%
SMILES	Rab9 promoter act	FLuc counter	NPC1 prom act	ELG1 genotoxic	SMN2 splice up
O=C(NN1C(=O)/C(=C/C=C/c2ccco2)SC1=S)c1ccccc1O	-3.1%	19µM*	1.9%	2.0%	·
CN1CCN(C2=NC(=O)/C(=C/c3cn[nH]c3-c3ccccc3)S2)CC1	-7.1%	-17.5%	-2.7%	-9.4%	·
O=S(=O)(N/N=C\c1ccc2c(c1)OCO2)c1ccccc1	0.1%	21.3µM*	-0.5%	7.8%	·
N#CC(C(=O)Nc1ccccc1)=C1Nc2ccccc2N1	18.6%	21.3µM*	-0.9%	4.6%	-26.3%
CC(=O)Nc1ccc(NC(=O)C(=O)c2cn(CC(=O)N3CCCCC3)c3ccccc23)cc1	-3.7%	6.8%	-3.2%	1.9%	-44.7%
Cc1ccc(NC(=S)Nc2cccc(-c3n[nH]c(=S)o3)c2)cc1	?	16.9µM*	-1.2%	14.8%	·
COc1ccc(C(=O)Cn2nnc(-c3ccccc3NC(=O)C3CC3)n2)cc1	4.1%	-0.8%	-2.0%	-4.2%	-17.2%
COc1ccc2cc(C(=O)N/N=C/c3sc4ccccc4c3O)ccc2c1	-13.7%	13.5µM*	-3.1%	?	-105.5%
Cc1ccc(S(=O)(=O)Nc2ccc3nc(C)sc3c2)cc1	-2.9%	-1.8%	-2.7%	-2.6%	-51.8%
Oc1ccc2c(c1)OCO2	·	·	·	·	-0.2%
COc1ccc(C=O)cc1Cn1c(=O)n(CCC(=O)NCc2ccco2)c(=O)c2sccc21	-10.1%	-2.1%	-5.1%	2.6%	10.8%
O=C(N/N=C/c1ccc(OC(F)F)cc1OC(F)F)c1ccc(Br)cc1	-1.4%	-7.9%	-6.0%	-5.7%	-21.1%
Cc1ccc(-c2nc(N/N=C/c3cccnc3)c3ccccc3n2)cc1	3.55µM*	0.12µM*	?	?	?
CCOC(=O)Cn1cc(Cl)cc(C(=O)Nc2ccccc2)c1=O	-1.9%[1.84 µM]	16.9µM*	-3.7%	5.5%	·
O=C1OC(c2ccc(F)cc2)=C/C1=C\c1ccc([N+](=O)[O-])o1	-7.0%	-18.8%	-11.8%	7.2%	-10.4%
COc1ccc(-c2nn(-c3ccccc3)cc2C(=O)NC2CCC(C)CC2)cc1 (stereo not given)	-7.7%	0.0%	-3.3%	7.3%	·
CCN(C(=O)COC(=O)c1cccs1)c1c(N)n(Cc2ccccc2)c(=O)[nH]c1=O	-1.0%	0.8%	2.2%	-3.0%	·
COC(=O)c1ccc(COc2ccc(C)cc2[N+](=O)[O-])o1	?	19µM*	?	-6.9%	·
Cc1cc(C(=O)CSc2nnc(Nc3ccccc3)s2)c(C)n1CC1CCCO1 (stereo not given)	12.1%	10.7µM*	2.5%	-4.0%	-19.7%
Fc1ccc(/C=N/c2c(-c3ccc(F)cc3)nc3n2CCS3)cc1	-7.2%	1.4%	-0.4%	2.0%	7.4%
O=C(NCCO)Nc1ccc2nsnc2c1	-0.1%	1.1%	-4.5%	0.2%	-2.2%
Cc1cc(C)c2c(N)c(C(=O)NCC3CCCCC3)sc2n1	?	23.9µM*	?	11.2µM*	11.2µM*
O=C(OCC(=O)N1CCCCC1)c1c[nH]c2ccccc12	?	16.9µM*	24.3%	?	·
Cc1cc(C)n(-c2nc3c(c(=O)[nH]c(=O)n3C)n2CCc2ccccc2)n1	1.3%	2.3%	1.8%	-3.6%	14.1µM*
COc1ccc(/C=C2\SC(=S)N(CC(=O)NCCO)C2=O)cc1	3.4%	9.53µM*	-2.6%	14.0%	-12.6%
CCC(=NCCc1ccc(OC)c(OC)c1)c1ccccc1O	-0.7%	1.1%	1.2%	1.1%	·
Cc1csc2c(N3CCC(C(=O)O)CC3)ncnc12	17.8%	16.9µM*	1.9%	8.3%	·
COc1ccc(CSc2nc3ccncc3n2Cc2nc(-c3ccc(OC)c(OC)c3)oc2C)cc1	·	4.78µM*	·	·	?
CSc1ccccc1N=Cc1nc(-c2ccccc2)oc1O	-3.6%	9.53µM*	1.3%	?	28.3%
